Screening results: PubChem, National Center for Advancing Translational Sciences (NCATS)
Rows were chosen to be rich in hits. Some 9.2% of all compounds tested hit in one or more screens of this group.
ELG1 DNA repair – ELG1-dependent DNA repair inhibition; HEK293T ELG1-luciferase reporter, luminescence, 16 h; DNA damage induced by 5-fluorouridine; Potency, µM (series often up to 46.1 µM), hits mostly inhibitors; 330,000 compounds, 2.3% hits; AID 504467; note: nearly all actives have a fitted effect of over 55% in size
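In this reporter screen, reduction of luminescence relative to DMSO vehicle indicated activity. Compounds and 5-fluorouridine were added together to 2,000 cells per well, incubated for 16 hr at 37 °C, then developed with ONE-Glo.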
FLuc counter – inhibits or activates purified firefly luciferase, miR-21 counter-screen; AID 588342; Potency, µM (titrated, usually from 57.5 µM), actives largely listed as inhibitors; 360,000 compounds, 6.9% hits; P08659; purified FLuc, Km substrates, luminescence inhibition; note: nearly all actives have a fitted effect of over 55% in size
Target sequence (P08659 whole entry, looked up): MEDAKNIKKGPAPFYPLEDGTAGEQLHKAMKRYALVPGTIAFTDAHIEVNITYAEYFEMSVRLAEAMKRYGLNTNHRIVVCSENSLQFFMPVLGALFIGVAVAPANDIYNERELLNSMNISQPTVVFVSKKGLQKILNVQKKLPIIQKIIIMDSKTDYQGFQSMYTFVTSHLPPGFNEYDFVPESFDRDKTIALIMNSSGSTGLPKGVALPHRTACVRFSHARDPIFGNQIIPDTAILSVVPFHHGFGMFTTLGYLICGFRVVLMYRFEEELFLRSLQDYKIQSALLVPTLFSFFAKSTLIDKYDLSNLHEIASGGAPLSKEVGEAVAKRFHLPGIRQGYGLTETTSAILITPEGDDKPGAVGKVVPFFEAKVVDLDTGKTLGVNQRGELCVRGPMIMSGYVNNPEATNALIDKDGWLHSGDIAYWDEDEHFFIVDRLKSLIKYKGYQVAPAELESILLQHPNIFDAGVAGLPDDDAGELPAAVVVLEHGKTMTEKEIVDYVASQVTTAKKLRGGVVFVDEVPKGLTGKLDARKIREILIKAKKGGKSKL
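Biochemical qHTS of compounds, final roughly 60 µM downward over six points, against 10 nM purified firefly luciferase using Km concentrations of substrates (10 uM D-luciferin, 10 uM ATP) in Tris acetate pH 7.5 buffer; luminescence output.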
NPC1 prom act – activators of NPC1 promoter; 320,000 compounds, 2.4% hits; Potency, µM (doses to about 9.22 µM), most hits filed as activators; Huh7 NPC1 promoter luciferase reporter, 24 h; AID 485313; note: nearly all actives have a fitted effect of over 60% in size
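Luciferase expression driven by the NPC1 promoter was measured in stably transfected Huh7 cells after a 24 h compound incubation, using a luciferase reagent and a luminescence read.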
Rab9 prom act – activators of Rab9 promoter. 320,000 compounds, 2.8% hits. Huh7 Rab9 promoter-luciferase reporter, luminescence, 24 h. Potency, µM (titrated, usually from 9.22 µM), most hits filed as activators. AID 485297; note: nearly all actives have a fitted effect of over 60% in size
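Rab9 promoter-driven luciferase in stably transfected Huh7 cells; 1500 cells/well rested 2 h, exposed to compound in DMSO for 24 h at 37 °C, 5% CO2. Luminescence read 10 min after adding luciferase reagent at ambient temperature.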
SMN2 splice up – SMN2 splice variant enhancement. HEK293 SMN2-luciferase splicing reporter, luminescence, 30-36 h. AID 1458. Potency, µM (highest dose often 46.1 µM), usual class: activators. 210,000 compounds, 2.8% hits; note: nearly all actives have a fitted effect of over 55% in size
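HEK293 cells carry an SMN2 […]–luciferase reporter in which exon 7 inclusion puts luciferase in frame. Cells were plated 10-12 h before compound addition, then incubated 30-36 h at 37C. ONE-Glo luminescence was read; sodium butyrate at 4.5 mM final served as control.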
ELG1 genotoxic – inducers of genotoxicity in HEK293T ELG1-luciferase cells | 330,000 compounds, 1.3% hits | Potency, µM (series often up to 46 µM), hits mostly activators | HEK293T ELG1-luciferase reporter, luminescence, 16 h; note: nearly all actives have a fitted effect of over 60% in size
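Screening used a luciferase reporter fused to human ELG1 in HEK293T cells. Luminescence was read on a CCD plate imager after 16 hr exposure and 30 min ONE-Glo incubation.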
Large screens that a line does not name were inactive. Calls come from the whole dose curve; as a rule, active = well fitted curve in the direction sought with a large enough effect; inconclusive = small, poorly fitted or top-dose-only effect, or another doubt; inactive = no such curve, though single readings can be large; an effect the other way counts as inactive or inconclusive.

COC(=O)Cc1[nH]n(-c2nc3ccccc3s2)c(=O)c1C(C)=O	ELG1 DNA repair inconclusive, FLuc counter 9.5µM, ELG1 genotoxic inconclusive
CC(C)n1c(SCC(=O)Nc2nncs2)nnc1-c1ccco1	none (no result: SMN2 splice up)
CC(=O)Cc1nsc(Nc2ccc3c(c2)OCCO3)n1	ELG1 DNA repair inconclusive, FLuc counter 24µM, NPC1 prom act 3.5µM, Rab9 prom act 4µM, SMN2 splice up 13µM, ELG1 genotoxic inconclusive
C[C@@H](NC(=O)c1ncn(Cc2ccccc2)c1C(=O)N[C@H](C)c1ccccc1)c1ccccc1	none (no result: SMN2 splice up)
Cc1ccc(OCC(=O)N/N=C/c2cn(C)c3ccccc23)cc1	FLuc counter 11µM (no result: SMN2 splice up)
CCC(=O)N/C(N)=N/c1nc2ccccc2o1	ELG1 DNA repair inconclusive, FLuc counter 10.7µM, NPC1 prom act 3.98µM, Rab9 prom act 1.12µM, ELG1 genotoxic inconclusive (no result: SMN2 splice up)
CC(=O)Nc1ccc2c(c1)OCO2	none
COc1cc2oc(=O)c(CC(=O)NCCc3ccccc3)c(C)c2cc1Cl	none (no result: ELG1 DNA repair, NPC1 prom act, Rab9 prom act, ELG1 genotoxic)
CC1CCc2c(C(=O)Nc3ccc(N4CCOCC4)cc3)csc2C1 (centres undefined)	FLuc counter inconclusive (no result: SMN2 splice up)
O=C(Nc1ccc2nn(-c3ccccc3)nc2c1)c1cccs1	ELG1 DNA repair inconclusive, NPC1 prom act inconclusive, Rab9 prom act 3.55µM, SMN2 splice up inconclusive, ELG1 genotoxic inconclusive
CCc1ccc2oc(C(=O)Nc3nc(-c4ccc(F)cc4)ns3)c(C)c2c1	FLuc counter 6.75µM (no result: ELG1 DNA repair, NPC1 prom act, Rab9 prom act, ELG1 genotoxic)
Cn1nc2c3ccccc3n(Cc3ccc(F)cc3)c2nc1=S	none (no result: SMN2 splice up)
Cc1c(C(=O)N(C)C)sc2nc(-c3ccccn3)[nH]c(=O)c12	ELG1 DNA repair inconclusive, FLuc counter inconclusive, Rab9 prom act inconclusive, ELG1 genotoxic inconclusive
COC(=O)c1[nH]c2ccccc2c1NC(=O)CN1CCN(Cc2ccc3c(c2)OCO3)CC1	ELG1 DNA repair 4.61µM
COc1ccc(C2(CNC(=O)C(=O)Nc3ccc(F)cc3)CCCC2)cc1OC	none (no result: ELG1 DNA repair, NPC1 prom act, Rab9 prom act, ELG1 genotoxic)
Cc1cc(NC(=O)CSc2ccccn2)cc(NC(=O)CSc2ccccn2)c1	none (no result: SMN2 splice up)
Cc1ccc(C(=O)O/N=C2\CCSc3ccc(C)cc32)cc1	ELG1 DNA repair inconclusive, FLuc counter 7.6µM, ELG1 genotoxic inconclusive
CC(=O)Nc1ccc(NC(=O)CSc2nc3ccccc3o2)cc1	ELG1 DNA repair inconclusive
CN(C)S(=O)(=O)c1cccc(C(=O)N=C2N=C3C=CC(Cl)=CN3Cc3ccccc32)c1	ELG1 DNA repair inconclusive, FLuc counter 17µM, NPC1 prom act 2.5µM, Rab9 prom act 3.5µM, ELG1 genotoxic inconclusive (no result: SMN2 splice up)
Cc1cccc(NCc2nc3ccccc3n2C)c1	ELG1 DNA repair inconclusive, FLuc counter 24µM, NPC1 prom act inconclusive, Rab9 prom act 3.2µM, SMN2 splice up inconclusive, ELG1 genotoxic 12µM
Cc1cc(C(=O)CN2CCCC(C)C2)c(C)n1-c1ccc(F)cc1 (centres undefined)	ELG1 DNA repair inconclusive, FLuc counter 15.1µM, NPC1 prom act inconclusive, Rab9 prom act 2.51µM, SMN2 splice up 17.8µM, ELG1 genotoxic inconclusive
O=C1CC2(CCN(C(=O)c3cccc(F)c3)CC2)Oc2ccccc21	none (no result: SMN2 splice up)
Cn1c(=O)n(C)c2cc(NS(=O)(=O)c3ccc(F)cc3)c(NCc3ccccc3)cc21	FLuc counter 16.9µM, SMN2 splice up 0.891µM (no result: ELG1 DNA repair, NPC1 prom act, Rab9 prom act, ELG1 genotoxic)
COCCN=C1Sc2nc3ccc(C)cc3cc2CN1Cc1ccco1	ELG1 DNA repair inconclusive, FLuc counter 10.7µM
NNc1nc2ccccc2c(=O)n1Cc1ccccc1	ELG1 DNA repair inconclusive, FLuc counter inconclusive, Rab9 prom act inconclusive (no result: SMN2 splice up)
Cc1ccc(NCc2ccccc2-c2nnc(-c3ccccc3Cl)o2)cc1Cl	FLuc counter inconclusive (no result: ELG1 DNA repair, NPC1 prom act, Rab9 prom act, ELG1 genotoxic)
CC(C)c1cc(C(F)(F)F)n2nc(C(=O)Nc3ccc4c(c3)OCO4)cc2n1	ELG1 DNA repair inconclusive, FLuc counter 12µM, Rab9 prom act inconclusive, ELG1 genotoxic inconclusive
COc1ccc(-c2ccc(C)cc2)cc1[C@H]1[C@@H]2C=CCC[C@@]2(C)C(=O)N1Cc1ccccc1	FLuc counter inconclusive (no result: SMN2 splice up)
CCOC(=O)c1c(C)[nH]c(N=Nc2ccc(OC)cc2)c1C	ELG1 DNA repair inconclusive, FLuc counter 7.6µM, NPC1 prom act 3.5µM, Rab9 prom act inconclusive, ELG1 genotoxic inconclusive (no result: SMN2 splice up)
O=c1c2cc(NC(=S)N3CCCCCC3)ccc2nc2n1CCCCC2	ELG1 DNA repair inconclusive
O=C(CSc1ccccn1)Nc1ccc2c(c1)OCCO2	ELG1 DNA repair inconclusive, FLuc counter 8.5µM, NPC1 prom act 4µM, Rab9 prom act 2.5µM, ELG1 genotoxic inconclusive (no result: SMN2 splice up)
